High-throughput results (PubChem BioAssay)
G9a inh = G9a (human) methyltransferase inhibition. G9a H3K9 monomethylation, AlphaScreen, 2 h. Potency, µM (series often up to 102 µM), most hits filed as inhibitors. actives 8.8% (n = 350,000). AID 504332; further: nearly all actives have a fitted effect of over 75% in size
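AlphaScreen read-out: biotin-H3K9 peptide (500 nM) methylation by 20 nM enzyme with 20 uM SAM, 2 h at room temperature after 15 min compound preincubation; anti-monomethyl H3K9 antibody plus donor/acceptor beads, 10 min dark.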
CtBP-E1A blk = CtBP/E1A binding inhibition. AID 651724. AlphaScreen GST-E1A/His-CtBP binding, 1536-well; active compounds read low. actives 0.49% (n = 340,000). activity change, % (test concentration not listed); in the data active means activity change below about -65%; inconclusive means mostly about -30% to -63%
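Steps: dispense buffer (Tris pH 8.0, NaCl 300 mM, TCEP 1 mM, BSA, Tween 20); add 5X protein mix (GST-E1A, His-CtBP, 125 nM each); pin 23 nL compound; 2 h at 37 °C, dark; add 5X beads (50 ug/mL); 1 h; read.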
BAZ2B inh = blocks human BAZ2B | Q9UIF8 | AlphaScreen BAZ2B-H3K14Ac peptide displacement | Potency, µM (series often up to 114 µM), hits mostly inhibitors | actives 4.4% (n = 360,000); further: nearly all actives have a fitted effect of over 60% in size
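BAZ2B 50 nM plus b-H3(5-23)K14Ac 50 nM, PBS pH 7.4/0.01% Tween-20, 30 min RT; compound added (max 110 uM), 30 min RT; streptavidin donor/Ni-chelate acceptor beads 10 ug/mL final, 20 min dark; AlphaScreen read.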
JMJD2A Tudor = JMJD2A Tudor domain (human) inhibition | actives 4.4% (n = 390,000) | O75164 | Potency, µM (doses to about 114 µM), usual class: inhibitors | AlphaScreen JMJD2A-Tudor / H3K4me3 peptide binding; further: nearly all actives have a fitted effect of over 50% in size
Target sequence (O75164 whole entry, looked up, the tested form may be a part): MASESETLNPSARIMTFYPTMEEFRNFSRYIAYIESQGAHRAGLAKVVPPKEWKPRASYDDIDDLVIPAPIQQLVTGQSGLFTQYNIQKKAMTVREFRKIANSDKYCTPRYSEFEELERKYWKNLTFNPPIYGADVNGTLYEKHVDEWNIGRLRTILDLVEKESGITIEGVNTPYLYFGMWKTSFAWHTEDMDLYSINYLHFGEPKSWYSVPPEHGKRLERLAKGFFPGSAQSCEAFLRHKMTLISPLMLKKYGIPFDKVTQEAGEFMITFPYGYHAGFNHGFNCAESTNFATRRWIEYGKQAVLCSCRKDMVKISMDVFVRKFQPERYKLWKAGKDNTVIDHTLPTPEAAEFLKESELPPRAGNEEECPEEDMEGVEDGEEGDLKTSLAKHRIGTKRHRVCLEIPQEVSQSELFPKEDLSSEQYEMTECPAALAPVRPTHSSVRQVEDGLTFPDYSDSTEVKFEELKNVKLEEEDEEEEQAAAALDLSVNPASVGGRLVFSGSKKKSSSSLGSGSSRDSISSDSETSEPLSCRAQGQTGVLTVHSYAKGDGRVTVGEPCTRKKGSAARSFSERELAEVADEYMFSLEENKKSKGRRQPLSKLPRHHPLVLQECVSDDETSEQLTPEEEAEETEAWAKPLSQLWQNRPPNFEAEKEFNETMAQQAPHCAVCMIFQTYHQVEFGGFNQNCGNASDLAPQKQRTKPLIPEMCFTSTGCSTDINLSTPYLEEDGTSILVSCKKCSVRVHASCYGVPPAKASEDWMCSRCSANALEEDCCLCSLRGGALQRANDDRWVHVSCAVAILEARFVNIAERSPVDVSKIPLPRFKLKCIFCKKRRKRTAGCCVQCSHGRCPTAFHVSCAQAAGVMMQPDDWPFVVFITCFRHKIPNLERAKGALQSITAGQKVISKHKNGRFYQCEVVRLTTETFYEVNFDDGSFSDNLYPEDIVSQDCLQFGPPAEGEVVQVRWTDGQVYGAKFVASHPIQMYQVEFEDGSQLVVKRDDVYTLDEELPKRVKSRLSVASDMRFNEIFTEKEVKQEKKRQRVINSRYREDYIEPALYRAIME
Six1-Eya2 inh = blocks human Six1 binding to Eya2. actives 0.56% (n = 360,000). Q15475+O00167. activity change, % (concentration not given with the values). AlphaScreen GST-Six1/His-Eya2 binding, biochemical; active compounds read low; in the data active means activity change below about -65%; inconclusive means mostly about -30% to -63%
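Homogeneous AlphaScreen proximity assay pairing GST-Six1 with His-tagged Eya2 (added as 5X mix: 250 nM and 500 nM) in 50 mM Tris pH 8.0, 300 mM NaCl, 1 mM TCEP. Glutathione donor and nickel acceptor beads; 1 h, 37 °C, dark.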
HP1b binding inh = HP1-beta chromodomain-methylated histone interaction inhibition. AID 540317. actives 0.56% (n = 390,000). P83916. AlphaScreen HP1-beta / biotin-H3K9me3 peptide binding. Potency, µM (top dose mostly 114 µM), hits mostly inhibitors; further: nearly all actives have a fitted effect of over 70% in size
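HP1-beta protein (50 nM final) preincubated 30 min at room temperature with biotinylated H3(1-18)K9me3 peptide (50 nM) in PBS pH 7.4, 0.01% Tween-20, then compound added for 30 min. AlphaScreen streptavidin donor/nickel chelate acceptor beads (10 ug/mL final), 30 min dark, luminescence read.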
Large screens that a line does not name were inactive. Hits are enriched below; roughly 10% of the tested compounds scored in any of these assays. Unless noted, the call rests on the fitted dose curve; in most records, active means well fitted inhibition curve with a large enough effect; inconclusive means small, poorly fitted or top-dose-only effect; inactive means no such curve, though single readings can be large or run the other way.

Cc1ccc(Cl)cc1NS(=O)(=O)c1ccc2oc(=O)c3ncn(C)c3c2c1	none (no result: CtBP-E1A blk, Six1-Eya2 inh)
Cc1ccc(S(=O)(=O)Nc2cc(S(=O)(=O)c3ccc(C)cc3)c(O)c3cccnc23)cc1	none (no result: G9a inh, CtBP-E1A blk, BAZ2B inh, Six1-Eya2 inh, HP1b binding inh)
COc1cc([N+](=O)[O-])cc(/C=N/NC(=O)CSc2nnc(-c3ccccc3)n2C)c1O	JMJD2A Tudor inconclusive (no result: G9a inh)
COC(=O)C(C)Sc1nnc(Cc2cc(=O)[nH]c(=O)[nH]2)n1-c1cccc(OC)c1 (stereo unspecified)	G9a inh inconclusive
CCc1cccc(NS(=O)(=O)c2ccc3c(c2)N(CC(=O)OC)C(=O)CS3)c1	none (no result: CtBP-E1A blk, Six1-Eya2 inh)
Cc1cc(=O)[nH]c(N/N=C/c2ccc(-c3ccc(F)cc3)o2)n1	CtBP-E1A blk -82, Six1-Eya2 inh -85
c1ccc(-c2cc(NCCN3CCCCC3)c3ccccc3n2)cc1	G9a inh 39.8µM
COc1ccc(C(=O)Nc2cccc(-c3ccc(N4CCOCC4)nn3)c2)cc1OC	none
CCn1c(SCC(=O)c2cc(C)n(C)c2C)nnc1-c1ccccc1	G9a inh inconclusive
Cn1ccnc1C(O)c1cc(C(C)(C)C)c(O)c(C(C)(C)C)c1 (stereo unspecified)	G9a inh 50µM, BAZ2B inh inconclusive, JMJD2A Tudor inconclusive
Cc1ccc(NCCC(=O)c2cccs2)cc1	G9a inh 50.1µM, BAZ2B inh inconclusive, JMJD2A Tudor 50.1µM
COc1ccc(COC(=O)c2[nH]c3c(c2C)C(=O)CC(c2ccc(OC)c(OC)c2)C3)cc1 (stereo unspecified)	none (no result: CtBP-E1A blk, Six1-Eya2 inh)
O=S1(=O)N=C(Oc2ccc(Cl)cc2)c2ccccc21	JMJD2A Tudor 100µM (no result: G9a inh, CtBP-E1A blk, BAZ2B inh, Six1-Eya2 inh, HP1b binding inh)
O=C(NNS(=O)(=O)c1ccc([N+](=O)[O-])cc1)C(=O)Nc1cccc(C(=O)O)c1	G9a inh 8.91µM, BAZ2B inh 56.2µM, JMJD2A Tudor inconclusive
CC(N)=NCCCC(N)C(=O)O (stereo unspecified)	none (no result: CtBP-E1A blk, BAZ2B inh, JMJD2A Tudor, Six1-Eya2 inh, HP1b binding inh)
CC(=O)c1c(C)[nH]c(C(=O)Nc2ccccn2)c1C	none
COc1cccc(Cn2c(Oc3cc(C)cc(C)c3)nc3c2c(=O)n(C)c(=O)n3C)c1	G9a inh inconclusive, BAZ2B inh inconclusive (no result: CtBP-E1A blk, Six1-Eya2 inh)
CCOc1ccccc1N1CCN(S(=O)(=O)CC)CC1	G9a inh 39.8µM
CCCCNC(=O)C1C(c2ccc(C(F)(F)F)cc2)=Nc2ccccc2N1C(=O)C1CCN(C(C)=O)CC1 (stereo unspecified)	none (no result: G9a inh, BAZ2B inh, JMJD2A Tudor, HP1b binding inh)
Cc1nc2sc(C(c3ccco3)N3CCN(c4ccc(F)cc4)CC3)c(O)n2n1 (stereo unspecified)	BAZ2B inh inconclusive (no result: G9a inh)
C=C1c2cccc(O)c2C(=O)C2C(=O)[C@]3(O)C(=O)C(C(N)=O)C(=O)[C@@H](N(C)C)[C@@H]3[C@@H](O)[C@H]12 (stereo partly specified)	CtBP-E1A blk inconclusive, JMJD2A Tudor 3.2µM, Six1-Eya2 inh inconclusive, HP1b binding inh inconclusive (no result: G9a inh, BAZ2B inh)
Cc1ccccc1Nc1c(-c2cc(Br)ccc2F)nc2ccccn12	none (no result: CtBP-E1A blk, Six1-Eya2 inh)
NC(=O)NN=C(C1CC1)C1CC1	none (no result: G9a inh, BAZ2B inh)
N#C/C(=N\Nc1cccc2ccccc12)c1nnc2n1CCCCC2	G9a inh 1.8µM, BAZ2B inh inconclusive
Cc1c(Cl)cn2c(=O)cc(CN3CCN(c4ccc(F)cc4)CC3)nc2c1Cl	G9a inh 50µM, BAZ2B inh inconclusive (no result: CtBP-E1A blk, JMJD2A Tudor, Six1-Eya2 inh, HP1b binding inh)
N#CC1=C(S)N(c2ccccc2)C(c2ccco2)NC1=O (stereo unspecified)	G9a inh 28µM, BAZ2B inh inconclusive
Cc1ccc(S(=O)(=O)NCCCn2ccnc2)cc1	BAZ2B inh inconclusive
CNC(=S)N/N=C/c1ccc(-c2cccc(C(=O)O)c2)o1	none
CCCn1c(SC/C(O)=C(\C#N)c2nc3ccccc3[nH]2)n[nH]c1=O	none
CCOc1cc(N2CCOCC2)c(OCC)cc1NC(=O)Cc1cccc(OC)c1	G9a inh 50µM, BAZ2B inh inconclusive, JMJD2A Tudor inconclusive
N#CC(=C1C=CC(=NO)C(Cl)=C1)c1ccc(Cl)cc1	JMJD2A Tudor 20µM, HP1b binding inh inconclusive (no result: G9a inh, BAZ2B inh)
COc1ccc(C2c3c(oc4cc(C)cc(C)c4c3=O)C(=O)N2Cc2ccco2)cc1OC (stereo unspecified)	none (no result: CtBP-E1A blk, Six1-Eya2 inh)
